Test results taken from PubChem BioAssay AID1159580 (chemical genetic matrix, 2015).
Several values for one entry are separate records, joined by “and”; a condition that tells them apart may be missing. Equal entries are not always repeated. In all, about 5,500 compounds went through this assay and about 2,000 (36%) were called active. Inconclusive results (about 18%) are left out. Cut-off read from the data, not from the text of the source: active = normalized growth mostly below about 0.91 (no sharp cut-off); inconclusive = no clear call, values can overlap the other calls; inactive = mostly above about 0.92. The list shows a part of the results.

Assay: chemical genetic growth profiling, strain panel (AID 1159580);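 note: tested at 20 µM; growth read once vehicle control cultures reached saturation at 30 °C; 1 = growth at the plate median or of vehicle wells; lower values mean less growth of the strain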
Settings: S. cerevisiae deletion strains, growth OD

Measured: normalized growth

CC(=O)c1c(O)c(C)c(O)c2c1OC1=CC(=O)C(C(C)=O)C(=O)C12C (configuration not stated)
inactive: locus YAL030W, strain snc1, stronger effect = lower value 0.938 | locus YBL061C, strain skt5, stronger effect = lower value 0.966 | locus YBR021W, strain FUR4, stronger effect = lower value 1.01 | locus YBR023C, strain chs3, stronger effect = lower value 0.978 | locus YBR171W, strain sec66, stronger effect = lower value 0.933 | locus YBR229C, strain ROT2, stronger effect = lower value 1.01 | locus YBR231C, strain swc5, stronger effect = lower value 0.963 | locus YBR279W, strain paf1, stronger effect = lower value 1.01 | locus YCL016C, strain dcc1, stronger effect = lower value 0.987 | locus YCL029C, strain bik1, stronger effect = lower value 0.976 | locus YCL069W, strain vba3, stronger effect = lower value 0.957 | locus YDL005C, strain med2, stronger effect = lower value 0.985 | locus YDL035C, strain GPR1, stronger effect = lower value 1.01 | locus YDL040C, strain nat1, stronger effect = lower value 0.991 | locus YDL074C, strain BRE1, stronger effect = lower value 0.987 | locus YDL101C, strain DUN1, stronger effect = lower value 1.01 | locus YDR001C, strain nth1, stronger effect = lower value 0.96 | locus YDR069C, strain doa4, stronger effect = lower value 0.98 | locus YDR137W, strain rgp1, stronger effect = lower value 0.972 | locus YDR150W, strain NUM1, stronger effect = lower value 1.01 | locus YDR162C, strain NBP2, stronger effect = lower value 1.03 | locus YDR297W, strain sur2, stronger effect = lower value 0.962 | locus YDR318W, strain mcm21, stronger effect = lower value 0.981 | locus YDR334W, strain swr1, stronger effect = lower value 0.953 | locus YDR388W, stronger effect = lower value 0.976 | locus YEL037C, strain rad23, stronger effect = lower value 0.948 | locus YEL061C, strain CIN8, stronger effect = lower value 1.01 | locus YER016W, strain bim1, stronger effect = lower value 1 | locus YER110C, stronger effect = lower value 0.988 | locus YER111C, strain swi4, stronger effect = lower value 0.919 | locus YER155C, strain BEM2 (second series), stronger effect = lower value 0.868 | locus YER155C, strain BEM2, stronger effect = lower value 1.01 | locus YER167W, strain BCK2, stronger effect = lower value 1.01 | locus YFR010W, strain ubp6, stronger effect = lower value 0.901 | locus YGL167C, strain pmr1, stronger effect = lower value 1.01 | locus YGL173C, strain kem1, stronger effect = lower value 0.992 | locus YGL227W, strain vid30, stronger effect = lower value 0.946 | locus YGL240W, strain doc1, stronger effect = lower value 0.894 | locus YGL248W, strain PDE1, stronger effect = lower value 1.02 | locus YGR078C, strain PAC10, stronger effect = lower value 1.02 | locus YGR135W, strain pre9, stronger effect = lower value 0.946 | locus YGR252W, strain gcn5, stronger effect = lower value 0.945 | locus YHR013C, strain ard1, stronger effect = lower value 1 | locus YHR027C, strain rpn1, stronger effect = lower value 0.983 | locus YHR079C, strain IRE1 (second series), stronger effect = lower value 0.986 | locus YHR094C, strain hxt1, stronger effect = lower value 0.984 | locus YHR129C, strain ARP1, stronger effect = lower value 1.02 | locus YHR200W, strain rpn10, stronger effect = lower value 0.932 | locus YIL066C, strain RNR3, stronger effect = lower value 1.02 | locus YIL073C, strain SPO22, stronger effect = lower value 1.03 | locus YIR030C, strain dcg1, stronger effect = lower value 0.975 | locus YJL095W, strain BCK1 (second series), stronger effect = lower value 0.964 | locus YJL115W, strain asf1, stronger effect = lower value 0.947 | locus YJL134W, strain LCB3, stronger effect = lower value 1.01 | locus YJL154C, strain vps35, stronger effect = lower value 0.979 | locus YJL166W, strain qcr8, stronger effect = lower value 0.913 | locus YJL168C, strain set2, stronger effect = lower value 0.972 | locus YJL187C, strain SWE1 (second series), stronger effect = lower value 1.01 | locus YJL187C, strain SWE1, stronger effect = lower value 0.972
active: locus YAL021C, strain ccr4, stronger effect = lower value 0.816 | locus YAL026C, strain drs2, stronger effect = lower value 0.812 | locus YBR009C, strain hhf1, stronger effect = lower value 0.739 | locus YCL011C, strain gbp2, stronger effect = lower value 0.672 | locus YCL061C, strain MRC1, stronger effect = lower value 0.858 | locus YCR088W, strain abp1, stronger effect = lower value 0.872 | locus YDL185W, strain tfp1, stronger effect = lower value 0.506 | locus YDL192W, strain arf1, stronger effect = lower value 0.852 | locus YDR101C, strain arx1, stronger effect = lower value 0.89 | locus YDR159W, strain sac3, stronger effect = lower value 0.762 | locus YDR195W, strain ref2 0.799 | locus YDR335W, strain msn5, stronger effect = lower value 0.752 | locus YDR392W, strain spt3, stronger effect = lower value 0.526 | locus YDR502C, strain sam2, stronger effect = lower value 0.853 | locus YEL003W, strain gim4, stronger effect = lower value 0.787 | locus YEL061C, strain CIN8 (second series), stronger effect = lower value 0.895 | locus YER015W, strain faa2, stronger effect = lower value 0.912 | locus YGL078C, strain dbp3, stronger effect = lower value 0.567 | locus YGL086W, strain mad1, stronger effect = lower value 0.909 | locus YGL253W, strain hxk2, stronger effect = lower value 0.892 | locus YHR079C, strain IRE1, stronger effect = lower value 0.133 | locus YHR142W, strain chs7, stronger effect = lower value 0.82 | locus YIL125W, strain kgd1, stronger effect = lower value 0.365 | locus YJL092W, strain hpr5, stronger effect = lower value 0.908 | locus YJL129C, strain trk1, stronger effect = lower value 0.684 | locus YJL164C, strain tpk1, stronger effect = lower value 0.84
1.03 (inactive) and 0.13 (active): locus YJL095W, strain BCK1, stronger effect = lower value
1.01 (inactive) and 0.142 (active): locus YHR030C, strain SLT2, stronger effect = lower value
